From the supplement of paper PMC10646978
± gives the standard deviation.

Assays:
Conditions in all cases: modulator concentration 10 µM
[1] = test system: RAW-Dual (murine macrophage reporter line); experiment: NF-kB reporter (SEAP) activity fold change vs agonist alone; higher = enhanced NF-kB activity
In short: (§1)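 RAW-Dual murine macrophage reporter cells were plated at 50 000 per well in 384-well plates, pin-transferred compound to 10 μM final, and pre-incubated for 1 hour at 37 °C before a PRR agonist was added and the cells incubated overnight. NF-κB activity was read from supernatant SEAP with QUANTI-Blue at 620 nm absorbance, and IRF activity from Lucia luciferase with QUANTI-Luc by luminescence. Each signal was expressed as fold change by dividing by the mean agonist-only control on the same plate. Two replicate plates were averaged, with errors obtained by propagation.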

[2] = test system: RAW-Dual (murine macrophage reporter line); experiment: IRF reporter (Lucia luciferase) activity fold change vs agonist alone; higher = enhanced IRF activity
In short: as §1

[3] = test system: RAW-Dual (murine macrophage reporter line); experiment: viability score (confluency relative to resting cells, overnight) (fraction); higher = more viable, active = viable (0.7 or more)
In short: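 Overnight exposure to 10 μM final compound was carried out on RAW-Dual macrophages in 384-well plates. IncuCyte software generated two confluency masks over all wells imaged with IncuCyte. The viability score gives confluency in relation to resting cells. A compound met the cutoff if each mask exceeded 70% of resting cells.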

[4] = agonist: CpG ODN 1826 0.5 ug/mL

Structure (SMILES) | NF-kB reporter [1, 4] | NF-kB reporter ([1]; agonist: LPS 0.1 ug/mL) | NF-kB reporter ([1]; agonist: MPLA […]) | IRF reporter ([2]; agonist: 3'3'-cGAMP 10 ug/mL) | IRF reporter ([2]; agonist: LPS 0.1 ug/mL) | IRF reporter ([2]; agonist: MPLA […]) | viability score [3]
Cc1ccc(Sc2cc(Sc3ccc(C)cc3)c3noc4c3c2C(=O)c2ccccc2-4)cc1 | 0.971 ± 0.078 | 1.03 ± 0.075 | 0.957 ± 0.09 | 0.959 ± 0.052 | 1.28 ± 0.21 | 1.49 ± 0.38 | 1.01 (active)
c1ccc(C2=Nc3ccccc3N=C(c3ccccc3)c3ccccc32)cc1 | 0.676 ± 0.039 | 1.18 ± 0.13 | 1.08 ± 0.066 | 0.914 ± 0.036 | 1.2 ± 0.1 | 1.01 ± 0.096 | 0.979 (active)
Cc1cc2ncc3c(n2n1)CCN(S(=O)(=O)N(C)C)C3 | 0.989 ± 0.11 | 1.01 ± 0.097 | 0.938 ± 0.043 | 1.03 ± 0.071 | 1.09 ± 0.081 | 1.05 ± 0.08 | 1 (active)
CC(C)NNC(=O)c1ccncc1 [Prestw-176] | 1.04 ± 0.078 | 1.06 ± 0.088 | 1.02 ± 0.022 | 1.02 ± 0.068 | 0.958 ± 0.083 | 1.01 ± 0.093 | 0.997 (active)
NCCNc1ccc(NCCN)c2c1C(=O)c1ccncc1C2=O.O=C(O)/C=C\C(=O)O.O=C(O)/C=C\C(=O)O | 0.917 ± 0.04 | 1 ± 0.085 | 1.13 ± 0.066 | 1.02 ± 0.049 | 1.36 ± 0.29 | 1.66 ± 0.55 | 0.97 (active)
CCOC(=O)C1=C(C)NC2=C(C(=O)CC(C)(C)C2)C1c1ccccc1Br (centres undefined) | 0.993 ± 0.096 | 1.07 ± 0.059 | 0.934 ± 0.056 | 0.898 ± 0.022 | 1.32 ± 0.19 | 0.975 ± 0.2 | 1.02 (active)
O=C(NCCN1C(=O)c2ccccc2C1(O)c1ccc(Cl)cc1)Nc1ccccc1 (centres undefined) | 1.28 ± 0.1 | 0.219 ± 0.011 | 0.22 ± 0.02 | 0.841 ± 0.045 | 0.0475 ± 0.0035 | 0.0497 ± 0.0069 | 0.73 (active)
COc1ccc(Cl)cc1S(=O)(=O)NCc1ccccn1 | 1.11 ± 0.07 | 0.901 ± 0.1 | 0.986 ± 0.026 | 1.01 ± 0.059 | 1.01 ± 0.1 | 0.936 ± 0.15 | 0.996 (active)
OC1(c2ccc(Cl)c(C(F)(F)F)c2)CCN(CCCC(c2ccc(F)cc2)c2ccc(F)cc2)CC1 | 0.101 ± 0.0057 | 0.173 ± 0.12 | 0.103 ± 0.0063 | 0.0719 ± 0.0038 | 0.145 ± 0.11 | 0.0408 ± 0.004 | 0.0235 (inactive)
COc1ccc(CCNC(=O)NCc2nn(C3CCCC3)c3c2CCCC3)cc1 | 0.854 ± 0.037 | 1.04 ± 0.12 | 1.12 ± 0.08 | 0.726 ± 0.057 | 1.13 ± 0.18 | 1.15 ± 0.27 | 0.983 (active)
Oc1c(Br)cc(C=NNc2nc3ccccc3s2)c(O)c1Br | 0.957 ± 0.082 | 0.958 ± 0.098 | 1.08 ± 0.1 | 0.642 ± 0.069 | 1.35 ± 0.23 | 1.63 ± 0.44 | 1.03 (active)
O=C(O)c1ccccc1N(Cc1ccccc1)S(=O)(=O)c1ccccc1 | 1.14 ± 0.13 | 1 ± 0.15 | 1.08 ± 0.061 | 0.965 ± 0.1 | 1.06 ± 0.072 | 0.938 ± 0.14 | 0.984 (active)
COC(=O)C1=C(C)N(Cc2ccccc2)C(=O)C1 | 1.06 ± 0.17 | 1.1 ± 0.14 | 0.984 ± 0.18 | 0.96 ± 0.039 | 1.32 ± 0.15 | 1.42 ± 0.3 | 0.623 (inactive)
C=C1C(=O)OC2CC3(C)CCCC(C)C3=CC12 (centres undefined) | 0.85 ± 0.054 | 0.72 ± 0.068 | 0.685 ± 0.06 | 0.0319 ± 0.0039 | 0.738 ± 0.059 | 0.839 ± 0.15 | 0.73 (active)
COc1ccc(N(CC(=O)N2CCc3ccccc3C2)S(C)(=O)=O)c(OC)c1 | 1.04 ± 0.13 | 1.09 ± 0.093 | 0.913 ± 0.057 | 0.992 ± 0.026 | 1.49 ± 0.28 | 1.13 ± 0.089 | 1.01 (active)
O=C1OC(CNS(=O)(=O)c2ccccc2Cl)CN1c1ccc(Cl)c(Cl)c1 (centres undefined) | 1.08 ± 0.078 | 1.22 ± 0.11 | 0.926 ± 0.058 | 1.13 ± 0.06 | 1.11 ± 0.068 | 1.08 ± 0.24 | 1.01 (active)
CC(C)(C)c1cc(C(=O)NN=Cc2ccc([N+](=O)[O-])cc2)[nH]n1 | 0.924 ± 0.12 | 0.953 ± 0.083 | 0.893 ± 0.09 | 0.858 ± 0.061 | 1.2 ± 0.11 | 1.02 ± 0.072 | 1.01 (active)
O=C(NCCC(CCO)c1ccccc1)c1cccc(Br)c1 (centres undefined) | 0.731 ± 0.033 | 1.03 ± 0.093 | 0.988 ± 0.053 | 0.653 ± 0.031 | 0.927 ± 0.18 | 0.958 ± 0.35 | 0.996 (active)
CC(=O)OC(OC(C)=O)c1ccc([N+](=O)[O-])s1 | 0.0633 ± 0.01 | 0.0636 ± 0.0089 | 0.156 ± 0.012 | 0.0166 ± 0.0041 | 0.0362 ± 0.0098 | 0.0457 ± 0.011 | 0.177 (inactive)
CCn1c2ccccc2c2cc(CNCCc3ccccc3)ccc21 | 0.476 ± 0.041 | 0.534 ± 0.035 | 0.977 ± 0.068 | 0.438 ± 0.067 | 0.605 ± 0.043 | 2.43 ± 0.32 | 0.0405 (inactive)
OCc1ccccc1OC1OC(CO)C(O)C(O)C1O (centres undefined) | 1.13 ± 0.27 | 1.07 ± 0.094 | 1.05 ± 0.069 | 0.889 ± 0.03 | 1.22 ± 0.23 | 1.13 ± 0.19 | 1 (active)
CCCC1CCC(c2ccc(C(=O)NNC(=O)c3ccc(C4CCC(CCC)CC4)cc3)cc2)CC1 (centres undefined) | 0.984 ± 0.059 | 1.01 ± 0.07 | 0.936 ± 0.059 | 0.898 ± 0.035 | 1.43 ± 0.11 | 1.13 ± 0.21 | 1.01 (active)
CCC(C)(Oc1ccc(C2(c3ccc(OC(C)(CC)C(=O)O)cc3)CCCCC2)cc1)C(=O)O (centres undefined) | 1.14 ± 0.26 | 1.09 ± 0.39 | 0.919 ± 0.063 | 0.946 ± 0.037 | 1.29 ± 0.44 | 1.24 ± 0.093 | 0.986 (active)
CC(=NOCON=C(C)c1ccc(F)cc1F)c1ccc(F)cc1F | 0.843 ± 0.067 | 0.907 ± 0.062 | 0.974 ± 0.086 | 0.991 ± 0.05 | 1.39 ± 0.085 | 1.53 ± 0.15 | 1 (active)
Cn1cnc2cc(NCc3nc4ccccc4n3C)ccc21 | 0.818 ± 0.065 | 1.03 ± 0.078 | 1.01 ± 0.039 | 0.955 ± 0.17 | 1.03 ± 0.15 | 1.03 ± 0.24 | 1 (active)
COc1ccc(OC)c(-c2csc(NC(=O)C3CC3)n2)c1 | 1.11 ± 0.068 | 0.972 ± 0.08 | 1 ± 0.034 | 0.935 ± 0.043 | 1.01 ± 0.061 | 1.13 ± 0.12 | 0.994 (active)
CCOC(=O)Nc1nc(C)c(C(C)=O)s1 | 0.763 ± 0.059 | 0.872 ± 0.046 | 1.12 ± 0.098 | 0.996 ± 0.058 | 1.35 ± 0.081 | 1.44 ± 0.14 | 1.02 (active)
